Experiment [1] can be described thus: cAMP Responsive Elements (CRE) small molecule antagonists, cell-based qHTS assay: qHTS cell viability counter screen (AID 2060913). Further: nearly all actives have a fitted effect of over 40% in size. In a few lines:
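CRE-bla HEK293T cells (2,000/well, 18 h) given compound plus NKH477 0.25 uM final for 3 h at 37C; viability counter-screen by CellTiter-Glo luminescence in same wells after 30 min.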

A short description of experiment [2]: cAMP Responsive Elements (CRE) small molecule agonists, cell-based qHTS assay: qHTS cell viability counter screen (AID 2060914). Further: nearly all actives have a fitted effect of over 50% in size. The method in brief:
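Cytotoxicity was measured as ATP luminescence (CellTiter-Glo, 30 min at room temperature) in the same wells as the CRE-bla FRET read-out. HEK293T CRE-bla cells had 3 h compound exposure at 37C/5% CO2.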
A general note: In qHTS, concentration-response curves come from the screen itself.

Each structure is given as a SMILES string. Results filed as inconclusive are left out. Unmarked numbers belong to inactive results. Active and inactive are the calls of the source. The call rests on the fitted dose curve; in most records, active means well fitted cell-killing curve with a large enough effect in the repeat runs; inconclusive means weak or mixed curves, or effect the other way; inactive means flat fitted curve, though single readings scatter.
Potency means the concentration at half of the fitted maximal effect.

As to `CC1=CP(=O)(c2ccccc2)CC1` (configuration not stated), the Potency result in experiment [1] and in experiment [2] was “inactive” each time.

With `COc1ccc(C2CNC(=O)C2)cc1OC1CCCC1` (configuration not stated), the Potency entry in experiment [1] and in experiment [2] was “inactive” each time.

Consider `O=Cc1cccc(Br)c1`, for which the Potency result in experiment [1] and in experiment [2] was “inactive” in each case.

`COc1cc(N)ccc1C`: the Potency result in experiment [1] and in experiment [2] was “inactive” in each case.

Take `N=c1ccn2c(n1)O[C@H]1[C@H](O)[C@@H](CO)O[C@H]12`: the Potency entry in experiment [1] and in experiment [2] was “inactive” throughout.

For `COC(=O)C1=C(C)NC(C)=C(C(=O)OCCN2CCN(C(c3ccccc3)c3ccccc3)CC2)C1c1cccc([N+](=O)[O-])c1` (configuration not stated), the Potency entry in experiment [1] and in experiment [2] was “inactive” each time.

As to `O=C(O)[C@H](O)[C@@H](O)[C@H](O)[C@H](O)CO`, the Potency result in experiment [1] and in experiment [2] was “inactive” in each case.

Consider `CCCc1nn(C)c2c(=O)[nH]c(-c3cc(S(=O)(=O)N4CCN(C)CC4)ccc3OCC)nc12`, for which the Potency result in experiment [1] and in experiment [2] was “inactive” throughout.

Take `NC(N)=NC(=O)Cc1c(Cl)cccc1Cl`: the Potency result in experiment [1] and in experiment [2] was “inactive” each time.

On to `Cc1ccc(Cl)c(Nc2ccccc2C(=O)O)c1Cl`, for which the Potency entry in experiment [1] and in experiment [2] was “inactive” in each case.

As to `Cc1cccc(N)n1`, the Potency result in experiment [1] and in experiment [2] was “inactive” in each case.

Consider `COS(=O)(=O)C(F)(F)F`, for which the Potency entry in experiment [1] and in experiment [2] was “inactive” each time.

As to `C=CC(C)C#N` (configuration not stated), the Potency entry in experiment [1] and in experiment [2] was “inactive” throughout.

Take `CCNCCO`: the Potency result in experiment [1] and in experiment [2] was “inactive” throughout.

Regarding `O=C(/C=C/c1ccccc1)OCCc1ccccc1`, the Potency entry in experiment [1] and in experiment [2] was “inactive” in each case.

On to `CC1=CC[C@@H](C(C)(C)O)CC1`, for which the Potency entry in experiment [1] and in experiment [2] was “inactive” in each case.

As to `COC(=O)NCCC[Si](OC)(OC)OC`, the Potency result in experiment [1] and in experiment [2] was “inactive” in each case.

For the compound `COC(C)(OC)OC`, the Potency entry in experiment [1] and in experiment [2] was “inactive” throughout.

On to `Cc1cccc(Br)c1`, for which the Potency result in experiment [1] and in experiment [2] was “inactive” each time.

For `Nc1cc(C(=O)O)c(O)c(S(=O)(=O)O)c1`, the Potency result in experiment [1] and in experiment [2] was “inactive” in each case.

Turning to `O=Cc1ccc(F)cc1`, the Potency result in experiment [1] and in experiment [2] was “inactive” in each case.

As for `CN1CCC(=C2c3ccccc3CC(=O)c3sccc32)CC1`, the Potency entry in experiment [1] and in experiment [2] was “inactive” throughout.

On to `O=CN(CCO)CCO`, for which the Potency entry in experiment [1] and in experiment [2] was “inactive” in each case.

Consider `CNC(=O)c1ccccc1`, for which the Potency entry in experiment [1] and in experiment [2] was “inactive” in each case.

Consider `CN(C)C(=O)CNC(=O)Cc1ccccc1`, for which the Potency entry in experiment [1] and in experiment [2] was “inactive” throughout.

On to `O=C1OC(=O)C2CCCCC12` (configuration not stated), for which the Potency entry in experiment [1] and in experiment [2] was “inactive” in each case.

Take `CC/C=C\CCOC(=O)CC`: the Potency result in experiment [1] and in experiment [2] was “inactive” throughout.

With `CN1CCC(Nc2ncc3ncnc(Nc4ccc(F)c(Cl)c4)c3n2)CC1`, the Potency entry in experiment [1] and in experiment [2] was “inactive” each time.

On to `C=C1C[C@]23C[C@@]1(O)CC[C@H]2[C@@]12C=C[C@H](O)[C@@](C)(C(=O)O1)[C@H]2[C@@H]3C(=O)O`, for which the Potency result in experiment [1] and in experiment [2] was “inactive” throughout.

As for `Cc1cn([C@H]2C[C@H](N=[N+]=[N-])[C@@H](CO)O2)c(=O)[nH]c1=O`, the Potency entry in experiment [1] and in experiment [2] was “inactive” throughout.

With `COc1cc2c(cc1OC)-c1cc3ccc(OC)c(OC)c3c[n+]1CC2`, the Potency result in experiment [1] and in experiment [2] was “inactive” each time.

For the compound `O=C1c2ccccc2-c2ccccc21`, the Potency entry in experiment [1] and in experiment [2] was “inactive” throughout.

Take `CC(=O)NC(Cc1ccccc1)C(=O)O` (configuration not stated): the Potency result in experiment [1] and in experiment [2] was “inactive” each time.

Turning to `O=C1C(O)=C(O)C(=O)C(O)=C1O`, the Potency entry in experiment [1] and in experiment [2] was “inactive” throughout.

As to `COC(=O)Cc1cccc2ccccc12`, the Potency result in experiment [1] and in experiment [2] was “inactive” in each case.

With `C=CC(=O)OCCOCCOCC`, the Potency result in experiment [1] and in experiment [2] was “inactive” in each case.

As for `O=S(=O)(O)c1cccc2ccccc12`, the Potency result in experiment [1] and in experiment [2] was “inactive” throughout.

Regarding `CCCCN(CCC(=O)OCC)C(C)=O`, the Potency entry in experiment [1] and in experiment [2] was “inactive” throughout.

In the case of `CCOc1c(N2CCOCC2)cnn(C)c1=O`, the Potency entry in experiment [1] and in experiment [2] was “inactive” throughout.

On to `CC(C)=CCC/C(C)=C/CC/C(C)=C/CCC(=O)OC/C=C(\C)CCC=C(C)C`, for which the Potency entry in experiment [1] and in experiment [2] was “inactive” throughout.

On to `O=C(O)Cc1ccc(OCCNC[C@H](O)c2ccccc2)cc1`, for which the Potency result in experiment [1] and in experiment [2] was “inactive” in each case.

`COc1ccccc1N1CCN(CC(O)COc2cc(OC)c(OC)c(OC)c2)CC1` (configuration not stated): the Potency entry in experiment [1] and in experiment [2] was “inactive” throughout.

For the compound `Cc1ccc([N+](=O)[O-])c(C)c1`, the Potency result in experiment [1] and in experiment [2] was “inactive” in each case.

In the case of `CC(C)=CCC/C(C)=C/CC/C(C)=C/CO`, the Potency entry in experiment [1] and in experiment [2] was “inactive” throughout.

Take `Cc1cccc(O)c1N`: the Potency entry in experiment [1] and in experiment [2] was “inactive” each time.

`Cc1cc(N)c(S(=O)(=O)O)cc1Cl`: the Potency result in experiment [1] and in experiment [2] was “inactive” in each case.

As for `C=CC(=O)OCCCCCC`, the Potency result in experiment [1] and in experiment [2] was “inactive” each time.

As to `Nc1nccs1`, the Potency result in experiment [1] and in experiment [2] was “inactive” in each case.

Consider `Cc1c(-c2cccnc2)c2ccccc2n1CCCCC(=O)O`, for which the Potency result in experiment [1] and in experiment [2] was “inactive” each time.

Turning to `CC(C)=CC(=O)O`, the Potency entry in experiment [1] and in experiment [2] was “inactive” in each case.

Consider `COc1ccnc2c1CCCCC2S(=O)c1nc2ccccc2[nH]1` (configuration not stated), for which the Potency entry in experiment [1] and in experiment [2] was “inactive” throughout.

Consider `CN(C)CCN(Cc1ccccc1)c1ccccn1`, for which the Potency result in experiment [1] and in experiment [2] was “inactive” throughout.

Consider `CC(C)(C)CC(C)(C)c1ccccc1O`, for which the Potency in experiment [1] and in experiment [2] was 61.4 µM (active) each time.

Turning to `O=C(Cl)c1ccc([N+](=O)[O-])cc1`, the Potency entry in experiment [1] and in experiment [2] was “inactive” each time.

Turning to `Clc1ccc(C(Cn2ccnc2)OCc2ccsc2Cl)c(Cl)c1` (configuration not stated), the Potency entry in experiment [1] and in experiment [2] was “inactive” throughout.

`COC(=O)Nc1nc2ccc(C(=O)C3CC3)cc2[nH]1`: the Potency entry in experiment [1] and in experiment [2] was “inactive” in each case.
